Values joined by “and” are separate entries in the source; they are usually repeats but may differ in a detail not shown here. Equal entries are not always repeated. Where a structure was tested more than once in an assay, its records may differ in their call. Active and inactive are the calls of the source.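 How the source made its calls, unless noted: active means thallium flux through the channel raised or lowered by more than 3 SD from vehicle-only wells, actives on both sides; inactive means the rest.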
Columns and labels:
[1] = tested on: Hepatitis C virus NS3 helicase; assay: blockers of NS3h binding to DNA – biochemical, fluorescence polarization, NIH Clinical Collection, primary screen (AID 743270; call rule not given here); settings: NS3 helicase binding to Cy5-dT15 DNA, stronger effect = higher value, concentration not given here
[2] = molecular target: Single-stranded DNA-binding protein (Escherichia coli (strain K12)) (UniProt P0AGE0); assay: SSB-ssDNA binding inhibitors – biochemical, fluorescence polarization, NIH Clinical Collection, counter-screen for HCV NS3 helicase inhibitor project (AID 743271; in the data active means inhibition above about 28%); settings: E. coli SSB-DNA binding, stronger effect = higher value, concentration not given here
[3] = compounds distorting NS3 helicase fluorescence signal – biochemical, NIH Clinical Collection, artefact control for HCV NS3 helicase inhibitor project (AID 743272; call rule not given here;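 further: HCV NS3 helicase with a Cy5 labelled single stranded DNA probe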); settings: fluorescence interference counterscreen, HCV NS3 helicase assay; stronger effect = lower value
[4] = Wnt pathway potentiators raising nuclear beta-catenin – imaging, WNT3A-conditioned medium, mouse C2C12, NPC library, primary screen (AID 1117326; in the data active means nuclear beta-catenin stimulation mostly above about 4.2%, no sharp cut-off; inactive means mostly below about 10%); settings: stronger effect = higher value
[5] = stimulators of insulin release from INS-1E, primary screen, cell-based, 5 mM glucose, NPC library (AID 1117329;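 active means compound raises insulin release from rat beta cells at 5 mM glucose, no numeric limit stated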); settings: rat INS-1E insulin secretion, at 10 µM, stronger effect = higher value
[6] = growth inhibition of GSK3B-pretreated HCT116 cells – cell-based, CellTiter-Glo, 0.2 to 20 µM (AID 1117336;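 active means compounds lowering colon cancer cell viability after pretreatment blocking the GSK3B kinase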); settings: HCT116 viability after GSK3B inhibitor, at 20 µM, stronger effect = higher value
[7] = inhibition of endothelial tube formation, primary screen, imaging, VEGF stimulated, CD31 staining, tube area, NPC library (AID 1117340;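 active means compound that reduces growth-factor-driven endothelial tube area in a mixed cell culture, no cutoff stated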); settings: VEGF-stimulated ADSC/ECFC co-culture, at 10 µM, stronger effect = higher value
[8] = GLP1 release stimulators, primary, NCI-H716, NPC library (AID 1117341;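 active means compound raises GLP1 secretion from the human gut endocrine cells, with no numeric limit stated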); settings: NCI-H716 cells, at 10 µM, stronger effect = higher value
[9] = HCT116 colon cancer cell growth inhibition, primary screen, CellTiter-Glo luminescence, NPC library (AID 1117342;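 active means compounds that lower survival of HCT116 colon cancer cells in the luminescence readout, no numeric limit stated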); settings: at 20 µM (top of the series)
[10] = reduced SW480 viability measured with CellTiter-Glo, NPC library, primary (AID 1117343;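 active means compounds that lower viability of the colon cancer cells in the luminescence readout, with no numeric limit stated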); settings: CellTiter-Glo luminescence; at 20 µM (top of the series)
[11] = NPC library primary testing for decreased DLD-1 cell viability via CellTiter-Glo (AID 1117346;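 active means compounds that lower survival of DLD-1 colon cancer cells in the luminescence readout, no cutoff given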); settings: DLD-1 viability, CellTiter-Glo luminescence; at 20 µM (top of the series)
[12] = molecular target: 6-phosphogluconate dehydrogenase, decarboxylating (Homo sapiens) (UniProt P52209); assay: inhibition of human phosphogluconate dehydrogenase – biochemical, recombinant enzyme, NADPH absorbance, primary screen (AID 1159550;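 active means at least 20% inhibition of 6-phosphogluconate dehydrogenase activity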); settings: recombinant 6PGD, NADPH absorbance 341 nm; at 10 µM; stronger effect = higher value
Sequence of 6-phosphogluconate dehydrogenase, decarboxylating (Homo sapiens) (P52209 whole entry, looked up): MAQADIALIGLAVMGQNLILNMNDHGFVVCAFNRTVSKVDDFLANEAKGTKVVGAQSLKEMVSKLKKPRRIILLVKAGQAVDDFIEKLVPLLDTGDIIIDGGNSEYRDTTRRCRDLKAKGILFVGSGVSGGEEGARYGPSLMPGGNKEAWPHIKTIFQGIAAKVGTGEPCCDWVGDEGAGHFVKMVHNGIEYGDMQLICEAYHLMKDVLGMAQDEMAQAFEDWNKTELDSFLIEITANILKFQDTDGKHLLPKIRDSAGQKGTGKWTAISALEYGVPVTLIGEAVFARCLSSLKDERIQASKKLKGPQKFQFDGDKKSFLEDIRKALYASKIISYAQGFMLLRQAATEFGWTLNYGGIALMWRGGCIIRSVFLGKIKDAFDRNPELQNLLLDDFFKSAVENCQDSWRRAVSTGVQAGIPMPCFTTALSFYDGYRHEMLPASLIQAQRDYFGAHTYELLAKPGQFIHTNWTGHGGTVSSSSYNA

[13] = EMT-state selective cytotoxicity in co-culture – imaging, PC-3E GFP, TEM4-18 mCherry, primary screen (AID 1345086;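 active means compounds killing one labelled cell type while sparing the other, by normalised counts and ratio limits, not self-fluorescent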;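 on all read-outs here: cells exposed to compound for 72 h before imaging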;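 on red/green cell ratio (normalised): normalised mesenchymal count divided by normalised epithelial count so high means epithelial killing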); settings: PC-3E GFP / TEM4-18 mCherry co-culture, imaging cell counts, at 1 µM; for red/green cell ratio (normalised): actives lie on both sides, counts scaled to control wells, 1 = unselective
[14] = MELAS cybrid and Rieske KO viability enhancers – cell-based, MELAS cybrids, Rieske KO mouse fibroblasts, CellTiter-Glo, primary screen (AID 1508586;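 active means mean z-score across replicates of 1.96 or higher in either the MELAS or the Rieske mutant cell line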;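 further: z relative to plate mean and SD of compound and empty wells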); settings: low glucose
[15] = molecular target: NAD(+) hydrolase SARM1 (Homo sapiens) (UniProt Q6SZW1); assay: blocking NAD cleavage by SARM1 SAM-TIR – cell lysate, NAD-Glo luminescence (AID 1508614;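 active means compound whose remaining NAD level is above about 45 nM, limit read from the data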); settings: SAM-TIR HEK293T lysate NADase, at 1 µM, stronger effect = higher value
Sequence of NAD(+) hydrolase SARM1 (Homo sapiens) (Q6SZW1 whole entry, looked up, the tested form may be a part): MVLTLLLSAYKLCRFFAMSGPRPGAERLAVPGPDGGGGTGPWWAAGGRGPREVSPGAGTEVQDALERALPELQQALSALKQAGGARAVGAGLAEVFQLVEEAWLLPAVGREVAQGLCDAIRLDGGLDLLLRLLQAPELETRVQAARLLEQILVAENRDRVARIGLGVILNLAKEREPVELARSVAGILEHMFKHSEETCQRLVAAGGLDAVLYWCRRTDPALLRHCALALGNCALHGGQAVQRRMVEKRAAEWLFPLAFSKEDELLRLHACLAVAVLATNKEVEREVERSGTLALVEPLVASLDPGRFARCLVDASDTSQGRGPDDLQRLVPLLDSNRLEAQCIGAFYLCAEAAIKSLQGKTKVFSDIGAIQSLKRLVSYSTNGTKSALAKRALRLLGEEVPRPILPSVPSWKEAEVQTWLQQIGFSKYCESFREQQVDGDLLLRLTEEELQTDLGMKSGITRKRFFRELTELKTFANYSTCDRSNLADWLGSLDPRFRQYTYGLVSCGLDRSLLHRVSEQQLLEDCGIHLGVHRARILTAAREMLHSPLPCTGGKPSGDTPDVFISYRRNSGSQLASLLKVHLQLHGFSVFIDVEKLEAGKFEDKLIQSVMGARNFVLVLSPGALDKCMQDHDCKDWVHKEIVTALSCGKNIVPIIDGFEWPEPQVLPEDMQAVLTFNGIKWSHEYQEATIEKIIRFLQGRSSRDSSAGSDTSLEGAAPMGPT

[16] = molecular target: Mitogen-activated protein kinase 7 (Homo sapiens) (UniProt Q13164); assay: Gal4-ERK5 driven luciferase induction – cell-based, HTS, primary screen (AID 1508626;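 active means luciferase signal above three times the same-plate solvent-only control wells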;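 further: luciferase driven by Gal4-ERK5 fusion binding five Gal4 sites before minimal TATA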); settings: HeLa Gal4-ERK5 transactivation, 18 h, at 5 µM, stronger effect = higher value
Sequence of Mitogen-activated protein kinase 7 (Homo sapiens) (Q13164 whole entry, looked up, the tested form may be a part): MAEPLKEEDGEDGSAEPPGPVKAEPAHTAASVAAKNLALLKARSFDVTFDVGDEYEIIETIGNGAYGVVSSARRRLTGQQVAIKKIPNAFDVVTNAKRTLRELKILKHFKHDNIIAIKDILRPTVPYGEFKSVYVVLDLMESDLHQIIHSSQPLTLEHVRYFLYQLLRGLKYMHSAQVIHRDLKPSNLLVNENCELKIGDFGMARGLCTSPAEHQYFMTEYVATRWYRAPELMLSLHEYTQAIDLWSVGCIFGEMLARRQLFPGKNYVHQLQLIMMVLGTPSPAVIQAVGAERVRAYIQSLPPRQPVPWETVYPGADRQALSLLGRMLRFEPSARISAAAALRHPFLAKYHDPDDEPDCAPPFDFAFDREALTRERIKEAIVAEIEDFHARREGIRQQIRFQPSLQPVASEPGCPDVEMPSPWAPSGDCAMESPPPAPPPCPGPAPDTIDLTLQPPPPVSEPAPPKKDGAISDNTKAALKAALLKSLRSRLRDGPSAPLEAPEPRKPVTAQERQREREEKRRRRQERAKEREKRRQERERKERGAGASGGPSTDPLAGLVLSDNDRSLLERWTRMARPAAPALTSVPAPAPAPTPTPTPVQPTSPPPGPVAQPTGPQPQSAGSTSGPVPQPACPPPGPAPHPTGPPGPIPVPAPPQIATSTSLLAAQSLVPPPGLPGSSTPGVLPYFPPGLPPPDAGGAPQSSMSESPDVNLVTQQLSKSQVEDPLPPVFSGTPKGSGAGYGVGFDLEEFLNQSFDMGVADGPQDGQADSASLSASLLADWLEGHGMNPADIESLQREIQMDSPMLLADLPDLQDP

F380Y = assay: BK channel mutant inhibitors and activators – cell-based, U2OS BacMam, thallium flux, beta subunits, selectivity assay, profiling panel (AID 1259406); settings: U2OS BacMam BK variants, at 30 µM;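 further: initial slope of Thallos dye fluorescence rise after thallium is added; log ratio against the mean of 0.3% DMSO vehicle wells on the same plate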
F380Y/beta2Delta = assay: as above; settings: U2OS BacMam BK variants, at 30 µM
[17] = molecular target: Calcium-activated potassium channel subunit alpha-1 (Homo sapiens) + Leucine-rich repeat-containing protein 26 (Homo sapiens) (UniProt Q12791+Q2I0M4); assay: as above; settings: U2OS BacMam BK variants, F380Y/Slo1WT/gamma1, at 30 µM
Sequence of Calcium-activated potassium channel subunit alpha-1 (Homo sapiens) + Leucine-rich repeat-containing protein 26 (Homo sapiens) (Q2I0M4 whole entry, looked up, one chain of several): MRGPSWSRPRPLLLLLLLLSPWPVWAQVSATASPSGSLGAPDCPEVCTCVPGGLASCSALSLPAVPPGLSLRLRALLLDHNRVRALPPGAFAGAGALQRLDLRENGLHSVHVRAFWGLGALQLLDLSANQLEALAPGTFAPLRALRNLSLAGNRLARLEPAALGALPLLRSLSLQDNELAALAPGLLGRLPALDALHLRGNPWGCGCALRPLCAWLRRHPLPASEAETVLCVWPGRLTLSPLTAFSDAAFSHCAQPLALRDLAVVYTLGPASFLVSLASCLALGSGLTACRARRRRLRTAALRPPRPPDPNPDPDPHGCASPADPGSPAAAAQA

[18] = viability loss with induced miR-34 in A549 – imaging, A549 dox-inducible miR-34, nuclei and caspase counts, primary screen (AID 1347080); settings: A549 miR-34 inducible, Hoechst nuclei count, 48 h; measured here: relative caspase fold change +Dox/-Dox
[19] = measured here: epithelial PC-3E GFP cell survival
[20] = measured here: mesenchymal TEM4-18 mCherry cell survival
[21] = MELAS cybrid survival, CellTiter-Glo 48 h, stronger effect = higher value
[22] = Rieske KO mouse fibroblast survival, CellTiter-Glo 72 h

NC(=O)N1c2ccccc2C=Cc2ccccc21
inhibition [1]: -3.18% (inactive) | inhibition [2]: -3.53% (inactive) | fluorescence ratio [3]: 1.04 (inactive) | nuclear beta-catenin stimulation ([4]; at 10 µM): 1% (inactive) | nuclear beta-catenin stimulation ([4]; stimulation, at 2 µM): 0.9% | insulin secretion stimulation [5]: -1.9% (inactive) | viability decrease [6]: -2.95% (inactive) | tube area decrease [7]: 0.8% (inactive) | GLP1 secretion stimulation [8]: 4.4% (inactive) | inhibition of viability [9]: -18.7% (inactive) | viability decrease (inhibition) [10]: 20.2% (inactive) | viability decrease (inhibition) [11]: -3.3% (inactive) | inhibition [12]: 4.77% (inactive) | red/green cell ratio (normalised) [13]: 0.88 (inactive) | normalised cell number [13, 19]: 1.19 | normalised cell number [13, 20]: 1.04 | z-score [14, 21]: 2.18 (active) and 0.491 (inactive) and -0.759 (inactive) | z-score [14, 22]: -0.583 and -0.0689 and -0.563 | remaining NAD [15]: 10 nM (inactive) | luciferase signal [16]: 36 AU (inactive) | log fold change Tl+ flux (F380Y): -0.0389 (inactive) | log fold change Tl+ flux (F380Y/beta2Delta): -0.0114 (inactive) | log fold change Tl+ flux [17]: -0.0331 (inactive)

CC(=O)CCCCn1c(=O)c2c(ncn2C)n(C)c1=O
inhibition [1]: -5.15% (inactive) | inhibition [2]: -2.41% (inactive) | fluorescence ratio [3]: 1 (inactive) | nuclear beta-catenin stimulation ([4]; at 10 µM): 0.1% (inactive) | nuclear beta-catenin stimulation ([4]; stimulation, at 2 µM): -0.8% | insulin secretion stimulation [5]: -1.6% (inactive) | viability decrease [6]: 2.8% (inactive) | tube area decrease [7]: -8.3% (inactive) | GLP1 secretion stimulation [8]: 1.9% (inactive) | inhibition of viability [9]: -8.4% (inactive) | viability decrease (inhibition) [10]: 52.4% (active) | viability decrease (inhibition) [11]: 10.8% (inactive) | inhibition [12]: 4.74% (inactive) | red/green cell ratio (normalised) [13]: 1.09 (inactive) | normalised cell number [13, 19]: 1.25 | normalised cell number [13, 20]: 1.37 | z-score [14, 21]: 0.897 (inactive) and 0.351 (inactive) | z-score [14, 22]: 0.0131 and -0.0411 | remaining NAD [15]: 10 nM (inactive) | luciferase signal [16]: 88 AU (inactive) | log fold change Tl+ flux (F380Y): 0.00269 (inactive) | log fold change Tl+ flux (F380Y/beta2Delta): -0.0305 (inactive) | log fold change Tl+ flux [17]: -0.00624 (inactive)

CCOC(=O)[C@H](CCc1ccccc1)N[C@@H](C)C(=O)N1Cc2ccccc2C[C@H]1C(=O)O
inhibition [1]: -8.64% (inactive) | inhibition [2]: -0.48% (inactive) | fluorescence ratio [3]: 1.04 (inactive) | nuclear beta-catenin stimulation ([4]; at 10 µM): 2.5% (inactive) | nuclear beta-catenin stimulation ([4]; stimulation, at 2 µM): 0.3% | insulin secretion stimulation [5]: 0.7% (inactive) | viability decrease [6]: -30.1% (inactive) | tube area decrease [7]: -10% (inactive) | GLP1 secretion stimulation [8]: 2.9% (inactive) | inhibition of viability [9]: 3.6% (inactive) | viability decrease (inhibition) [10]: 28.5% (inactive) | viability decrease (inhibition) [11]: 6% (inactive) | inhibition [12]: -10.1% (inactive) | red/green cell ratio (normalised) [13]: 0.95 (inactive) | normalised cell number [13, 19]: 1.17 | normalised cell number [13, 20]: 1.12 | fold change [18]: 1.45 and 1.07 and 4.39 | z-score [14, 21]: 0.64 (inactive) and 0.208 (inactive) | z-score [14, 22]: -0.486 and -0.81 | remaining NAD [15]: 10 nM (inactive) | luciferase signal [16]: 64 AU (inactive) | log fold change Tl+ flux (F380Y): 0.032 (inactive) | log fold change Tl+ flux (F380Y/beta2Delta): 0.0255 (inactive) | log fold change Tl+ flux [17]: 0.0143 (inactive)

CN(C)CCC=C1c2ccccc2CCc2ccccc21
inhibition [1]: -7.73% (inactive) | inhibition [2]: -2% (inactive) | fluorescence ratio [3]: 0.92 (inactive) | nuclear beta-catenin stimulation ([4]; at 10 µM): -0.4% (inactive) | nuclear beta-catenin stimulation ([4]; stimulation, at 2 µM): 1.1% | insulin secretion stimulation [5]: 41.5% (active) | viability decrease [6]: -59% (inactive) | tube area decrease [7]: 25% (inactive) | GLP1 secretion stimulation [8]: 5% (inactive) | inhibition of viability [9]: 21.5% (inactive) | viability decrease (inhibition) [10]: 72.1% (active) | viability decrease (inhibition) [11]: -1.8% (inactive) | inhibition [12]: 6.7% (inactive) | red/green cell ratio (normalised) [13]: 1 (inactive) | normalised cell number [13, 19]: 1.31 | normalised cell number [13, 20]: 1.31 | z-score [14, 21]: -0.201 (inactive) and -0.81 (inactive) | z-score [14, 22]: -0.129 and 0.0803 | remaining NAD [15]: 10 nM (inactive) | luciferase signal [16]: 36 AU (inactive) | log fold change Tl+ flux (F380Y): 0.184 (active) | log fold change Tl+ flux (F380Y/beta2Delta): 0.179 (active) | log fold change Tl+ flux [17]: 0.0267 (inactive)

CN(C)C(=O)Oc1ccc[n+](C)c1
inhibition [1]: 0.45% (inactive) | inhibition [2]: 0.29% (inactive) | fluorescence ratio [3]: 0.97 (inactive) | nuclear beta-catenin stimulation ([4]; at 10 µM): 0.1% (inactive) | nuclear beta-catenin stimulation ([4]; stimulation, at 2 µM): 10.5% | insulin secretion stimulation [5]: 0.95% (inactive) | viability decrease [6]: 10.7% (inactive) | tube area decrease [7]: -21.1% (inactive) | GLP1 secretion stimulation [8]: -3.2% (inactive) | inhibition of viability [9]: -1% (inactive) | viability decrease (inhibition) [10]: -8.3% (inactive) | viability decrease (inhibition) [11]: -12.1% (inactive) | inhibition [12]: -7.31% (inactive) | red/green cell ratio (normalised) [13]: 1.32 (inactive) | normalised cell number [13, 19]: 1.15 | normalised cell number [13, 20]: 1.53 | z-score [14, 21]: 0.178 (inactive) and 0.175 (inactive) | z-score [14, 22]: 0.0482 and -0.383 | remaining NAD [15]: 10 nM (inactive) | luciferase signal [16]: 48 AU (inactive) | log fold change Tl+ flux (F380Y): -0.00126 (inactive) | log fold change Tl+ flux (F380Y/beta2Delta): -0.0385 (inactive) | log fold change Tl+ flux [17]: 0.0382 (inactive)

OCCN1CCN(CCCN2c3ccccc3Sc3ccc(Cl)cc32)CC1
inhibition [1]: -2.27% (inactive) | inhibition [2]: 1.81% (inactive) | fluorescence ratio [3]: 0.84 (inactive) | nuclear beta-catenin stimulation ([4]; at 10 µM): 73.5% (active) | nuclear beta-catenin stimulation ([4]; stimulation, at 2 µM): 2.8% | insulin secretion stimulation [5]: 3.5% (inactive) | viability decrease [6]: 99.5% (active) | tube area decrease [7]: 104% (active) | GLP1 secretion stimulation [8]: 45% (active) | inhibition of viability [9]: 100% (active) | viability decrease (inhibition) [10]: 116% (active) | viability decrease (inhibition) [11]: 101% (active) | inhibition [12]: 10.3% (inactive) | red/green cell ratio (normalised) [13]: 1.35 (inactive) | normalised cell number [13, 19]: 0.97 | normalised cell number [13, 20]: 1.32 | z-score [14, 21]: 0.299 (inactive) | z-score [14, 22]: 0.539 | remaining NAD [15]: 10 nM (inactive) | luciferase signal [16]: 44 AU (inactive) | log fold change Tl+ flux (F380Y): 0.23 (active) | log fold change Tl+ flux (F380Y/beta2Delta): 0.336 (active) | log fold change Tl+ flux [17]: -0.0145 (inactive)

OC(CCN1CCCCC1)(c1ccccc1)C1CCCCC1 (configuration not stated)
inhibition [1]: -5.91% (inactive) | inhibition [2]: -2.76% (inactive) | fluorescence ratio [3]: 0.95 (inactive) | nuclear beta-catenin stimulation ([4]; at 10 µM): -1.1% (inactive) | nuclear beta-catenin stimulation ([4]; stimulation, at 2 µM): 7.5% | insulin secretion stimulation [5]: 12.4% (inactive) | viability decrease [6]: -59.3% (inactive) | tube area decrease [7]: 5% (inactive) | GLP1 secretion stimulation [8]: 3.3% (inactive) | inhibition of viability [9]: 34.2% (inactive) | viability decrease (inhibition) [10]: 67.1% (active) | viability decrease (inhibition) [11]: 18.6% (inactive) | inhibition [12]: 5.23% (inactive) | red/green cell ratio (normalised) [13]: 1.08 (inactive) | normalised cell number [13, 19]: 0.92 | normalised cell number [13, 20]: 1 | z-score [14, 21]: 0.423 (inactive) | z-score [14, 22]: 0.169 | remaining NAD [15]: 10 nM (inactive) | luciferase signal [16]: 56 AU (inactive) | log fold change Tl+ flux (F380Y): 0.0654 (inactive) | log fold change Tl+ flux (F380Y/beta2Delta): -0.0109 (inactive) | log fold change Tl+ flux [17]: -0.0285 (inactive)
